# Values of other authors in PubChem BioAssay AID977610 (Shanghai Institute of Organic Chemistry, 2013).
# Out of some 3,600 compounds screened, about 3,600 (100%) were called active. The limit is not given here; nearly all actives have Ki up to about 18000 µM. The set was probably picked from earlier hits. The list shows a part of the results. Numbered stars: 1 amine (or outer) side, 2 acyl side, 3 side chain; on linkers, the order of the positions; unused ones are H or OH. Square brackets hold non-standard residues; d marks the D form. Peptide text beside a SMILES is read from it. LeuΨ(S-CHOHCH2)Ala = CC(C)C[C@H](N[*:1])[C@@H](O)C[C@@H](C)C(=O)[*:2]; Orn(CH(NH2)2) = NC(N)NCCC[C@H](N)C(=O)O; Sta = CC(C)C[C@H](N)[C@@H](O)CC(=O)O
# Assay: PubChem AID 977610
# Conditions: PDB protein-ligand complexes, literature Ki
smiles,measurement,setting,value
O=[N+]([O-])c1cccc2ncccc12,Ki,"protein: PDE10A2, PDB entry 4lm1",590 µM (active)
Nc1nc(N)c2cc(CNc3cc(Cl)ccc3Cl)cnc2n1,Ki,"protein: Dihydrofolate reductase(Q35S, N64F mutants), PDB entry 3oaf",0.0016 µM (active)
same,Ki,"protein: human Dihydrofolate reductase, DHFR, PDB entry 4g95",0.0244 µM (active)
CC[C@H](C)[C@H](NC(=O)[C@H](CO)NC(=O)[C@H](CCCCNC(C)=O)NC(=O)[C@H](Cc1ccccc1)NC(=O)[C@@H](NC(=O)[C@H](CCC(=O)O)NC(=O)[C@H](Cc1ccc(O)cc1)NC(=O)[C@@H](NC(=O)[C@@H](N)CCCNC(N)N)[C@@H](C)O)[C@@H](C)O)C(=O)N[C@@H](CCSC)C(=O)N[C@@H](CCCCN)C(=O)N[C@@H](CCCCN)C(=O)N[C@@H](CO)C(=O)O (H-[Orn(CH(NH2)2)]TYETFK(Ac)SIMKKS-OH),Ki,"protein: Bromodomain-containing protein 4, PDB entry 2lsp",274 µM (active)
CC(C)C[C@H](NC(=O)[C@H](CC(N)=O)NC(=O)[C@@H](NC(=O)[C@H](CCC(=O)O)NC(=O)[C@H](CO)NC(=O)[C@H](Cc1c[nH]c2ccccc12)NC(=O)[C@@H](N)Cc1c[nH]c2ccccc12)C(C)C)[C@@H](O)C[C@@H](C)C(=O)N[C@@H](C)C(=O)N[C@@H](CCC(=O)O)C(=O)N[C@@H](Cc1ccccc1)C(=O)O (H-WWSEVN[LeuΨ(S-CHOHCH2)Ala]AEF-OH),Ki,"protein: Memapsin 2(?-secretase 1), PDB entry 1xn2",3e-05 µM (active)
CC[C@H](C)[C@H](NC(=O)[C@H](CCC(=O)O)NC(=O)[C@H](CCC(=O)O)NC(=O)[C@@H](NC(=O)[C@@H](N)CCCCN)[C@@H](C)O)C(=O)N[C@@H](CO)C(=O)N[C@@H](CCC(=O)O)C(=O)N[C@H](C(=O)N[C@@H](CC(N)=O)C(=O)N[C@@H](CC(C)C)[C@@H](O)CC(=O)N[C@H](C(=O)N[C@@H](C)C(=O)N[C@@H](CCC(=O)O)C(=O)N[C@@H](Cc1ccccc1)C(=O)O)C(C)C)C(C)C (H-KTEEISEVN[Sta]VAEF-OH),Ki,"protein: Memapsin 2(?-secretase 1), PDB entry 1xn3",0.04 µM (active)
Cn1ccnc1[C@@H](NC[C@H]1O[C@@H](n2ccc(=O)[nH]c2=O)C[C@@H]1O)c1ccccc1,Ki,"protein: Deoxyuridine 5'-triphosphate nucleotidohydrolase, putative, PDB entry 3t6y",3 µM (active)
CN(C[C@H]1O[C@@H](n2ccc(=O)[nH]c2=O)C[C@@H]1O)C(c1ccccc1)c1ccccc1,Ki,"protein: Deoxyuridine 5'-triphosphate nucleotidohydrolase, putative, PDB entry 3t70",0.5 µM (active)
O=c1ccn([C@H]2C[C@H](O)[C@@H](CNC(c3ccccc3)c3ccccc3)O2)c(=O)[nH]1,Ki,"protein: Deoxyuridine 5'-triphosphate nucleotidohydrolase, putative, PDB entry 3t64",0.2 µM (active)
O=c1ccn([C@H]2C[C@H](O)[C@@H](CNC(c3ccccc3)(c3ccccc3)c3ccccc3)O2)c(=O)[nH]1,Ki,"protein: Deoxyuridine 5'-triphosphate nucleotidohydrolase, putative, PDB entry 3t60",0.2 µM (active)
COC(=O)N[C@H](C(=O)N/[N+](=C\c1ccc(-c2ccsc2)cc1)CCC[C@@]1(O)Cc2ccc(cc2)CC/C=C\NC(=O)[C@H](C(C)C)NC1=O)C(C)(C)C,Ki,"protein: HIV-1 protease, PDB entry 4cpw",0.0315 µM (active)
COC(=O)N[C@H](C(=O)N/[N+](=C\c1ccc(C2=CCSC2)cc1)CCC[C@@]1(O)Cc2ccc(cc2)C/C=C\CNC(=O)[C@H](C(C)C)NC1=O)C(C)(C)C,Ki,"protein: HIV-1 protease, PDB entry 4cpu",0.0295 µM (active)
CC(C)CN(C[C@@H](O)[C@H](Cc1ccccc1)N[C@@H](O)O[C@H]1CO[C@H]2OCC[C@H]21)S(=O)(=O)c1ccc(C(=O)O)cc1,Ki,"protein: Protease, PDB entry 4i8w",1.27e-05 µM (active)
CCOP(=O)(COc1ccc(C[C@H](NC(=O)O[C@H]2CO[C@H]3OCC[C@H]32)[C@H](O)CN(CC(C)C)S(=O)(=O)c2ccc(OC)cc2)cc1)OCC,Ki,"protein: HIV-1 Protease, PR1 E35EE (VPR1), PDB entry 4m8y",0.00011 µM (active)
same,Ki,"protein: HIV-1 Protease, PR2 (VPR2), PDB entry 4m8x",6.3e-05 µM (active)
CC(C)CN(C[C@@H](O)[C@H](Cc1ccccc1)NC(=O)O[C@H]1CO[C@H]2OCC[C@H]21)S(=O)(=O)c1ccc(C(N)=O)cc1,Ki,"protein: Protease, PDB entry 4i8z",8.9e-06 µM (active)
NC1NC(=O)c2[nH]cc(CN3C[C@H](CO)[C@@H](O)C3)c2N1 (stereo partly drawn),Ki,"protein: Purine nucleoside phosphorylase (W16Y, W94Y, W178Y, H257W mutation), PDB entry 4eb8",0.000151 µM (active)
NC1N[C@@](c2cccc(-c3cncnc3)c2)(c2ccnc(C(F)F)c2)c2cccc(F)c21 (stereo partly drawn),Ki,"protein: BETA-SECRETASE 1, PDB entry 4b05",0.0261 µM (active)
CCC(CC)O[C@@H]1CC(C(=O)O)=C[C@H](N)[C@H]1NC(C)=O,Ki,"protein: Neuraminidase, PDB entry 4ks1",0.0015 µM (active)
CCC(CC)O[C@@H]1C=C(C(=O)O)C[C@H](NC(N)N)[C@H]1NC(C)=O,Ki,"protein: Neuraminidase, PDB entry 4ks2",0.00046 µM (active)
Cc1onc(-c2ccccc2Cl)c1C(=O)NCC(=O)O,Ki,"protein: AmpC beta-lactamase, PDB entry 4kz5",10000 µM (active)
C[C@@H](O)c1nc2cnc3[nH]ccc3c2n1C1CCC(CC#N)CC1 (stereo partly drawn),Ki,"protein: Tyrosine-protein kinase JAK1, PDB entry 4ivc",0.0001 µM (active)
C[C@@H](O)c1nc2cnc3[nH]ccc3c2n1C1CCC(C#N)CC1 (stereo partly drawn),Ki,"protein: Tyrosine-protein kinase JAK1, PDB entry 4ivb",0.0019 µM (active)
same,Ki,"protein: Tyrosine-protein kinase JAK2, PDB entry 4iva",0.0684 µM (active)
COc1ccc(C2CCCC3N=C(Nc4ccc(N5CCN(C)CC5)cc4)NN32)cc1 (stereo not drawn),Ki,"protein: Tyrosine-protein kinase JAK2, PDB entry 4jia",0.0006 µM (active)
CC(=O)N[C@H]1[C@H]([C@H](O)[C@H](O)CO)OC(C(=O)O)C[C@@H]1O (stereo partly drawn),Ki,"protein: Trypanosoma cruzi trans-sialidase, PDB entry 1ms0",1230 µM (active)
same,Ki,"protein: human cytosolic sialidase Neu2, PDB entry 1vcu",140 µM (active)
CC(=O)N[C@H]1[C@H]([C@H](O)[C@H](O)CO)O[C@@H](C(=O)O)C[C@@H]1N=C(N)N,Ki,"protein: Neuraminidase from the B-Lyon-CHU-15.216-2011 virus, PDB entry 4cpz",0.0209 µM (active)
CC(=O)N[C@H]1[C@H]([C@H](O)[C@H](O)CO)OC(C(=O)O)C[C@@H]1NC(N)N (stereo partly drawn),Ki,"protein: Human Sialidase Neu2, PDB entry 2f0z",17 µM (active)
CCC(CC)(NC(=O)C(C)C)C(=O)N[C@@H](CCCNC(N)N)C(=O)NC1(C(=O)NC(c2ccccc2)c2ccccc2)CCCC1,Ki,"protein: WD repeat-containing protein 5, PDB entry 4gm3",0.001 µM (active)
CCC(CC)(NC(=O)C(C)C)C(=O)N[C@@H](CCCNC(N)N)C(=O)NC1(C(=O)NC(c2ccc(F)cc2)c2ccc(F)cc2)CCCC1,Ki,"protein: WD repeat-containing protein 5, PDB entry 4gm8",0.001 µM (active)
C[C@](COC(=O)CCCCC(=O)O)([C@@H](NCCC=O)C(=O)O)S(=O)O,Ki,"protein: SHV-1 beta-lactamase, PDB entry 4mbf",1.7 µM (active)
C[C@H](C(=O)O)c1ccc2c(c1)[nH]c1ccc(Cl)cc12,Ki,"protein: E. coli sliding clamp, DNA polymerase III subunit beta, PDB entry 4mjr",283 µM (active)
